The source holds several records for some structures; these can differ, active in one and inactive in another. Activity calls are given as the source filed them. Rule for the calls: active = hit-call score of the fitted dose curve at least 0.9, where 1 is the maximum; inactive = score below 0.9.
Test: ATG_GRE_CIS: Attagene CIS-FACTORIAL HepG2 Assay for human Glucocorticoid Response Elements (GRE) (AID 2282947)
Conditions: HepG2 GRE cis-reporter, Attagene multiplex mRNA; actives raise or lower the signal
Experimental: ATG_CIS is a cell-based, multiplexed-readout assay that uses HepG2, a human liver cell line, with measurements taken at 24 hours after chemical dosing in a 24-well plate.ATG_GRE_CIS is one of 52 assay component(s) measured or calculated from the ATG_CIS assay. It is designed to make measurements of mRNA induction, a form of inducible reporter, as detected with fluorescence intensity signals by Reverse transcription polymerase chain reaction (RT-PCR) and Capillary electrophoresis technology.Data from the assay component ATG_GRE_CIS was analyzed into 1 assay endpoint. This assay endpoint, ATG_GRE_CIS, was analyzed with bidirectional fitting relative to DMSO as the negative control and baseline of activity. Using a type of inducible reporter, measures of mRNA for gain or loss-of-signal activity can be used to understand the reporter gene at the transcription factor-level as they relate to the gene NR3C1. Furthermore, this assay endpoint can be referred to as a primary readout, because this assay has produced multiple assay endpoints where this one serves a reporter gene function. To generalize the intended target to other relatable targets, this assay endpoint is annotated to the nuclear receptor intended target family, where the subfamily is steroidal.
Human liver HepG2 cells are transiently transfected with multiple reporter transcription units (MRTUs) in 6-well plates using FuGene 6 reagent (Roche; 3 ml FuGene/1 mg DNA). The MRTU constructs are regulated by a cis-regulating element (promoter). […] A major difference between the CIS and TRANS system is that in CIS activities of endogenous TFs are measured, whereas the TRANS assay evaluates changes in activities of exogenous, chimeric NR-Gal4 proteins. […] At the end of 24 hour incubation, total RNA was isolated using TriZol reagent (Invitrogen). The isolated RNA is then reverse-transcribed using oligo(dT) primer and Mo-MLV reverse transcriptase (Invitrogen) with DNAse I (Ambion) treatment for 30 min. The one-tenth of the produced cDNA was amplified by PCR using Taq DNA polymerase (Invitrogen) and two reporter sequence-specific primers. The PCR products were fluorescently labeled by primer extension with 6-arboxyfluorescein (6-FAM) 5'-labeled reporter sequence-specific primer (2 min at 95 C, 20 s at 68 C and 10 min at 72 C) and these products were digested with 5U of HpaI (New England Biolabs) for 2h at 37 C. The fragments were purified using Qiaquick PCR columns (Qiagen), analyzed on an ABI 3130xL genetic analyzer (Applied Biosystems) with peak positions identified by using a set of X-rhodamine (ROX)-labeled MapMarker1000 molecular weight standards (BioVentures). The raw capillary electrophoresis data was processed using Attagraph software (Attagene).
In the case of `CC(C)(c1ccccc1)c1ccc(O)cc1`, the AC50 is reported as 51.3 µM (active) and the outcome is reported as “inactive”. For `Cc1cc(O)ccc1Cl`, the outcome was “inactive”. For `CN(C)CCO`, the outcome was “inactive”. In the case of `CCC(C)c1cc([N+](=O)[O-])cc([N+](=O)[O-])c1O` (stereo unspecified), the outcome is reported as “inactive”. With `CC(C)C(=O)OCC(C)(C)C(OC(=O)C(C)C)C(C)C` (stereo unspecified) the outcome was “inactive”. For `ClC(Cl)=C(c1ccc(Cl)cc1)c1ccc(Cl)cc1`, the outcome was “inactive”. For `O=S(=O)(O)C(F)(F)C(F)(F)C(F)(F)C(F)(F)C(F)(F)C(F)(F)F`, the outcome was “inactive”. For `C[C@]12CCC(=O)C=C1CC[C@@H]1[C@@H]2CC[C@@]2(C)[C@H]1CC[C@]2(C)O`, the outcome was “inactive”. For `Cc1ccccc1O`, the outcome was “inactive”. For `O=NN(c1ccccc1)c1ccccc1`, the outcome was “inactive”. With `O=C(N[C@H]1CN2CCC1CC2)c1cc2ccoc2cn1` the outcome was “inactive”. In the case of `COc1ccc(O)c(C(C)(C)C)c1`, the outcome is reported as “inactive”. With `Oc1ccc(C(c2ccc(O)cc2)(C(F)(F)F)C(F)(F)F)cc1` the outcome was “inactive”. In the case of `CCCN(CCC)N=O`, the outcome is reported as “inactive”. With `NS(=O)(=O)C(F)(F)C(F)(F)C(F)(F)C(F)(F)C(F)(F)C(F)(F)C(F)(F)C(F)(F)F` the outcome was “inactive”. For `ClC1=C(Cl)[C@]2(Cl)[C@@H]3[C@@H]4C[C@@H]([C@H]5O[C@@H]45)[C@@H]3[C@@]1(Cl)C2(Cl)Cl`, the outcome was “inactive”. With `CC(c1ccc(O)cc1)(c1ccc(O)cc1)c1ccc(O)cc1` the outcome was “inactive”. For `Cc1cccc(C)c1N`, the outcome was “inactive”. With `Nn1cnnc1` the outcome was “inactive”. For `C=CC(N)=O`, the outcome was “inactive”. For `Cc1ccccc1[N+](=O)[O-]`, the outcome was “inactive”. For `c1cc2ccc3cccc4ccc(c1)c2c34`, the outcome was “inactive”. For `OCC(O)CO`, the outcome was “inactive”. With `CCOC(=O)C(O)(c1ccc(Cl)cc1)c1ccc(Cl)cc1` the outcome was “inactive”. For `Nc1ccc(-c2ccc(N)cc2)cc1`, the outcome was “inactive”. For `O=C(NC(=O)c1cc(F)c(F)cc1Cl)Nc1cc(F)ccc1N1CCC(C(=O)O)CC1`, the outcome was “inactive”. In the case of `ClC1=C(Cl)[C@]2(Cl)[C@@H]3[C@H]4C[C@H]([C@@H]5O[C@H]45)[C@@H]3[C@@]1(Cl)C2(Cl)Cl`, the outcome is reported as “inactive”. For `CCCCCCOC(=O)c1ccccc1C(=O)OCCCCCC`, the outcome was “inactive”. In the case of `CC#Cc1cc(C)nc(Nc2ccccc2)n1`, the outcome is reported as “inactive”. In the case of `CCSC(=O)N(CC)C1CCCCC1`, the outcome is reported as “inactive”. For `Clc1ccc(Cl)cc1`, the outcome was “inactive”. In the case of `Sc1ccccc1`, the outcome is reported as “inactive”. For `O=S(=O)(O)C(F)(F)C(F)(F)C(F)(F)C(F)(F)F`, the outcome was “inactive”. With `CCOCCOC(C)=O` the outcome was “inactive”. With `ClC1=C(Cl)[C@]2(Cl)[C@@H]3[C@@H](Cl)[C@H]4O[C@H]4[C@@H]3C1(Cl)C2(Cl)Cl` the outcome was “inactive”. In the case of `c1ccc(-c2ccccc2)cc1`, the outcome is reported as “inactive”. For `Cc1ccc(O)c(C)c1`, the outcome was “inactive”. For `C=CC(=O)NCNC(=O)C=C`, the outcome was “inactive”. With `CCC(=O)O[C@H]1CC[C@H]2[C@@H]3CCC4=CC(=O)CC[C@]4(C)[C@H]3CC[C@]12C` the outcome was “inactive” and the AC50 was 157 µM (active).
